# Assay results: PubChem BioAssay (NCI)
# About 79,000 compounds went through this panel and 15% of them were active in at least one assay; those are over-represented in the sample as a whole. A number with no mark means an inactive call. Activity calls are given as the source filed them. Cut-off read from the data, not from the text of the source: active = growth inhibition above about 70%; inactive = the rest.
# Legend:
# [1] = NCI Yeast Anticancer Drug Screen. Data for the rad50 strain (AID 155);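 note: 0% = growth of vehicle-only cultures of the same strain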; conditions: S. cerevisiae rad50 strain growth inhibition, stronger effect = higher value
# How it was run: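 DNA repair mutant yeast, compound exposure, growth read-out; inhibition is taken relative to vehicle.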
# [2] = NCI Yeast Anticancer Drug Screen. Data for the mec2-1 strain (AID 157); conditions: S. cerevisiae mec2-1 strain, stronger effect = higher value
# How it was run: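 Growth inhibition is read against vehicle-treated controls after compound exposure of the mec2-1 yeast strain, which is defective in DNA damage repair or cell cycle control.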
# [3] = NCI Yeast Anticancer Drug Screen. Data for the sgs1 mgt1 strain (AID 161);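 note: 0% = growth of cultures given vehicle only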; conditions: S. cerevisiae sgs1 mgt1 strain, stronger effect = higher value
# How it was run: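 Percent growth inhibition was derived by comparing compound-exposed mutant yeast with vehicle-exposed cultures. The strain carries alterations in DNA damage repair.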
# [4] = NCI Yeast Anticancer Drug Screen. Data for the cln2 rad14 strain (AID 165);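 note: 0% = growth equal to vehicle treated cultures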; conditions: S. cerevisiae cln2 rad14 strain, stronger effect = higher value
# How it was run: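 Growth inhibition, relative to vehicle-treated controls, is the read-out. The test organism is a yeast strain with defined genetic alterations, cln2 rad14.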
# [5] = NCI Yeast Anticancer Drug Screen. Data for the bub3 strain (AID 167); conditions: S. cerevisiae bub3 mutant strain, stronger effect = higher value
# How it was run: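 In this screen, a yeast mutant lacking normal mitotic checkpoint function is challenged with compound. Relative growth versus vehicle gives the inhibition value.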
# [6] = NCI Yeast Anticancer Drug Screen. Data for the mlh1 rad18 strain (AID 175); conditions: S. cerevisiae mlh1 rad18 strain growth inhibition, stronger effect = higher value
# How it was run: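 Cells of a genetically altered yeast strain, deficient in DNA damage repair, were treated with compound. Their growth was then compared with that of vehicle-treated cultures to give inhibition.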
# [7] = at 5.0 µM (retest, dose inferred, filed as 0.5)
# [8] = at 50.0 µM (retest, dose inferred, filed as 5.0)
Structure (SMILES),"growth inhibition [1, 7]","growth inhibition [1, 8]",growth inhibition ([1]; at 50.0 µM),"growth inhibition [2, 7]","growth inhibition [2, 8]",growth inhibition ([2]; at 50.0 µM),"growth inhibition [3, 7]","growth inhibition [3, 8]",growth inhibition ([3]; at 50.0 µM),"growth inhibition [4, 7]","growth inhibition [4, 8]",growth inhibition ([4]; at 50.0 µM),"growth inhibition [5, 7]","growth inhibition [5, 8]",growth inhibition ([5]; at 50.0 µM),"growth inhibition [6, 7]","growth inhibition [6, 8]",growth inhibition ([6]; at 50.0 µM)
Oc1cc(F)ccc1-c1ccc(F)cc1,-5%,98% (active),72.5% (active),20%,99% (active),85% (active),13%,97% (active),47.4%,-9%,98% (active),60.3%,-12%,99% (active),75.7% (active),-6%,98% (active),84.7% (active)
O=[N+]([O-])c1ccc(Cl)c(C(Nc2nncs2)Nc2nncs2)c1,-2%,91% (active),49.1%,2%,70% (active),23.9%,-3%,61%,61.7%,18%,84% (active),36.3%,-5%,92% (active),20.4%,-13%,84% (active),51.8%
CC(C)(C[NH-])C[NH-].[Cl][Pt+2]([Cl])([Cl])[Cl],78% (active),97% (active),82.3% (active),93% (active),99% (active),86.5% (active),95% (active),99% (active),86.5% (active),79% (active),99% (active),87.4% (active),95% (active),99% (active),82.5% (active),90% (active),97% (active),57.5%
O=C(O)/C=C/c1c2ccccc2cc2ccccc12,41%,96% (active),97.1% (active),16%,98% (active),96.5% (active),27%,97% (active),94.7% (active),9%,96% (active),96.9% (active),71% (active),96% (active),97.3% (active),47%,97% (active),97.5% (active)
Oc1ccc(Cc2ccccc2)cc1Cl,-1%,74% (active),47.5%,-2%,72% (active),41.7%,-2%,78% (active),42.8%,-4%,47%,95% (active),-6%,54%,97.7% (active),-1%,85% (active),41.6%
CCC/C(=N\O)S(=O)(=O)c1ccc(NN=O)nc1,-18%,-11%,-22.1%,-20%,1%,-26.8%,3%,-11%,-36.1%,-31%,-13%,34.5%,-33%,-18%,-4.4%,-33%,-21%,-28%
CCCCCCCCCCCCCCCCCC(=O)OCCN1C(=O)c2ccccc2C1=O,-1%,4%,-5.4%,10%,-10%,9.15%,5%,12%,17.7%,-1%,-6%,71.7% (active),-4%,-8%,44%,-2%,-11%,43.3%
CC1(C)CC(=O)C(/C=N/c2nc(-c3cccc([N+](=O)[O-])c3)cs2)=C(O)C1,17%,99% (active),99% (active),15%,99% (active),99% (active),5%,99% (active),99% (active),-7%,99% (active),98.5% (active),20%,99% (active),99.1% (active),14%,99% (active),99% (active)
Nc1ccccc1Sc1ccccc1,36%,58%,83.2% (active),26%,61%,77.3% (active),46%,66%,62.5%,29%,47%,83.2% (active),37%,73% (active),64.5%,35%,78% (active),71% (active)
O=c1cccccc1[O-].O=c1cccccc1[O-].O=c1cccccc1[O-].[Ce+3],31%,31%,90% (active),20%,20%,92% (active),13%,13%,85% (active),16%,16%,90.4% (active),10%,10%,91.2% (active),26%,26%,88.5% (active)
Cc1nc(N)sc1N=Nc1cc(Cl)c([N+](=O)[O-])cc1Cl,-4%,26%,38%,-7%,33%,39.5%,4%,77% (active),70.2% (active),4%,2%,35.1%,4%,7%,47.5%,11%,78% (active),78.1% (active)
FC(F)(F)c1ccccc1NC(=S)SCc1ccc2c(c1)OCO2,7%,95% (active),98.8% (active),8%,98% (active),99% (active),1%,97% (active),99% (active),2%,96% (active),98% (active),3%,95% (active),98.3% (active),1%,96% (active),99% (active)
COc1ccc(NNC(=O)c2ccccc2)cc1,29%,97% (active),96.3% (active),9%,95% (active),97.5% (active),13%,98% (active),96.3% (active),3%,97% (active),96.8% (active),-9%,98% (active),98.2% (active),13%,98% (active),97.7% (active)
COc1cc2c(cc1OC)NCC1COc3c(ccc(OC)c3OC)C1=N2 (configuration not stated),12%,14%,-44.9%,14%,8%,-6.65%,15%,17%,-18.4%,19%,17%,11.1%,17%,22%,16%,12%,24%,-37.8%
CC(C)(Cl)C(Cl)CC/C(CBr)=C(\Cl)CCl (configuration not stated),28%,98% (active),86.7% (active),19%,98% (active),89.9% (active),14%,100% (active),91.5% (active),26%,98% (active),88.2% (active),27%,100% (active),88.2% (active),21%,98% (active),1.35%
O=C(O)CC/C(=N\Nc1ccccc1)C(=O)O,3%,96% (active),97.2% (active),-2%,90% (active),98% (active),-8%,84% (active),97.4% (active),6%,98% (active),97% (active),1%,93% (active),97.3% (active),5%,93% (active),97% (active)
CC(=O)OCC1OC(c2cccc3c2c2ccccc2n3S(=O)(=O)c2ccccc2)C(O)C1O (configuration not stated),1%,93% (active),17.4%,1%,97% (active),-0.7%,-1%,97% (active),7.15%,2%,98% (active),1.25%,0%,98% (active),7.8%,1%,98% (active),37.9%
O=C(Nc1ccc(C2=NCCN2)cc1)c1ccc(C(=O)Nc2ccc(C3=NCCN3)cc2)c(Cl)c1,42%,97% (active),51.2%,25%,98% (active),78.7% (active),57%,99% (active),76% (active),43%,96% (active),80% (active),54%,98% (active),68.5%,35%,95% (active),87.8% (active)
O=C1OC(=O)C2C1C1(c3ccccc3)OC2(c2ccccc2)c2c(Br)c(Br)c(Br)c(Br)c21 (configuration not stated),23%,99% (active),98.8% (active),25%,100% (active),99.4% (active),15%,99% (active),99.2% (active),18%,99% (active),98.6% (active),2%,99% (active),98.7% (active),38%,99% (active),98.2% (active)
